# JMJD2A Tudor inh: qHTS Assay for Inhibitors of JMJD2A-Tudor Domain | AlphaScreen JMJD2A-Tudor / H3K4me3 peptide binding | Potency, µM (highest dose often 114 µM), for the others: at the highest dose activity change, negative = inhibition, most hits filed as inhibitors | 4.4% of 390,000 active; also: % is scaled to controls: 0 for no effect and ±100 for the full control effect; nearly all actives have a fitted effect of over 50% in size
# Sfp inh: qHTS Assay for Inhibitors of Bacillus subtilis Sfp phosphopantetheinyl transferase (PPTase); Biochemical Sfp PPTase activity, qHTS; 3.5% of 310,000 active; Potency, µM, without a hit: largest response in the series, negative = inhibition, hits mostly inhibitors;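 also: the enzyme is Sfp with the accession as filed and its product quenches rhodamine fluorescence; 0% = enzyme reaction without inhibitor and -100% = no enzyme wells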
#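 Sfp 15 nM + cpd, 15 min RT; start w/ rhodamine-CoA 5 uM, BHQ-2-YbbR 12.5 uM (final); 50 mM Hepes pH 7.6, 10 mM MgCl2, 0.01% NP-40, 0.01% BSA; read 525/598 nm at 0 and 30 min.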
# HP1b binding inh: HTS for Inhibitors of HP1-beta Chromodomain Interactions with Methylated Histone Tails. Chromobox protein homolog 1 (Homo sapiens), P83916. AlphaScreen HP1-beta / biotin-H3K9me3 peptide binding. Potency, µM (highest dose often 114 µM), inactives show at the top dose activity change, negative = inhibition, usual class: inhibitors. 0.56% of 390,000 active. AID 540317, 2011; also: nearly all actives have a fitted effect of over 70% in size
#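 AlphaScreen: HP1-beta (50 nM) preformed 30 min with biotin-H3(1-18)K9me3 peptide (50 nM) in PBS pH 7.4, 0.01% Tween-20. Compound added for 30 min at RT, then streptavidin donor/nickel chelate acceptor beads (10 ug/mL) for 30 min.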
# G9a inh: qHTS Assay for Inhibitors of Histone Lysine Methyltransferase G9a | G9a H3K9 monomethylation, AlphaScreen, 2 h | Potency, µM (doses to about 102 µM), for the others: at the top dose activity, negative = inhibition, actives largely listed as inhibitors | 8.8% of 350,000 active | AID 504332, 2011; also: % is scaled to controls: 0 for no effect and ±100 for the full control effect; nearly all actives have a fitted effect of over 75% in size
#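 Enzyme 20 nM + cpd, 15 min RT; add b-H3K9 pep 500 nM / SAM 20 uM; 2 h RT; anti-H3K9me1 Ab 0.5 ug/mL + SA donor / anti-rabbit acceptor beads 20 ug/mL each, 10 min; AlphaScreen read.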
# BAZ2B block: qHTS Assay for Inhibitors of BAZ2B; AlphaScreen BAZ2B-H3K14Ac peptide displacement; Potency, µM (titrated, usually from 114 µM), for inactives: at the highest dose activity change, negative = inhibition, actives largely listed as inhibitors; 4.4% of 360,000 active; AID 504333, 2011; also: % is scaled to controls: 0 for no effect and ±100 for the full control effect; nearly all actives have a fitted effect of over 60% in size
# Target sequence (Q9UIF8 whole entry, looked up): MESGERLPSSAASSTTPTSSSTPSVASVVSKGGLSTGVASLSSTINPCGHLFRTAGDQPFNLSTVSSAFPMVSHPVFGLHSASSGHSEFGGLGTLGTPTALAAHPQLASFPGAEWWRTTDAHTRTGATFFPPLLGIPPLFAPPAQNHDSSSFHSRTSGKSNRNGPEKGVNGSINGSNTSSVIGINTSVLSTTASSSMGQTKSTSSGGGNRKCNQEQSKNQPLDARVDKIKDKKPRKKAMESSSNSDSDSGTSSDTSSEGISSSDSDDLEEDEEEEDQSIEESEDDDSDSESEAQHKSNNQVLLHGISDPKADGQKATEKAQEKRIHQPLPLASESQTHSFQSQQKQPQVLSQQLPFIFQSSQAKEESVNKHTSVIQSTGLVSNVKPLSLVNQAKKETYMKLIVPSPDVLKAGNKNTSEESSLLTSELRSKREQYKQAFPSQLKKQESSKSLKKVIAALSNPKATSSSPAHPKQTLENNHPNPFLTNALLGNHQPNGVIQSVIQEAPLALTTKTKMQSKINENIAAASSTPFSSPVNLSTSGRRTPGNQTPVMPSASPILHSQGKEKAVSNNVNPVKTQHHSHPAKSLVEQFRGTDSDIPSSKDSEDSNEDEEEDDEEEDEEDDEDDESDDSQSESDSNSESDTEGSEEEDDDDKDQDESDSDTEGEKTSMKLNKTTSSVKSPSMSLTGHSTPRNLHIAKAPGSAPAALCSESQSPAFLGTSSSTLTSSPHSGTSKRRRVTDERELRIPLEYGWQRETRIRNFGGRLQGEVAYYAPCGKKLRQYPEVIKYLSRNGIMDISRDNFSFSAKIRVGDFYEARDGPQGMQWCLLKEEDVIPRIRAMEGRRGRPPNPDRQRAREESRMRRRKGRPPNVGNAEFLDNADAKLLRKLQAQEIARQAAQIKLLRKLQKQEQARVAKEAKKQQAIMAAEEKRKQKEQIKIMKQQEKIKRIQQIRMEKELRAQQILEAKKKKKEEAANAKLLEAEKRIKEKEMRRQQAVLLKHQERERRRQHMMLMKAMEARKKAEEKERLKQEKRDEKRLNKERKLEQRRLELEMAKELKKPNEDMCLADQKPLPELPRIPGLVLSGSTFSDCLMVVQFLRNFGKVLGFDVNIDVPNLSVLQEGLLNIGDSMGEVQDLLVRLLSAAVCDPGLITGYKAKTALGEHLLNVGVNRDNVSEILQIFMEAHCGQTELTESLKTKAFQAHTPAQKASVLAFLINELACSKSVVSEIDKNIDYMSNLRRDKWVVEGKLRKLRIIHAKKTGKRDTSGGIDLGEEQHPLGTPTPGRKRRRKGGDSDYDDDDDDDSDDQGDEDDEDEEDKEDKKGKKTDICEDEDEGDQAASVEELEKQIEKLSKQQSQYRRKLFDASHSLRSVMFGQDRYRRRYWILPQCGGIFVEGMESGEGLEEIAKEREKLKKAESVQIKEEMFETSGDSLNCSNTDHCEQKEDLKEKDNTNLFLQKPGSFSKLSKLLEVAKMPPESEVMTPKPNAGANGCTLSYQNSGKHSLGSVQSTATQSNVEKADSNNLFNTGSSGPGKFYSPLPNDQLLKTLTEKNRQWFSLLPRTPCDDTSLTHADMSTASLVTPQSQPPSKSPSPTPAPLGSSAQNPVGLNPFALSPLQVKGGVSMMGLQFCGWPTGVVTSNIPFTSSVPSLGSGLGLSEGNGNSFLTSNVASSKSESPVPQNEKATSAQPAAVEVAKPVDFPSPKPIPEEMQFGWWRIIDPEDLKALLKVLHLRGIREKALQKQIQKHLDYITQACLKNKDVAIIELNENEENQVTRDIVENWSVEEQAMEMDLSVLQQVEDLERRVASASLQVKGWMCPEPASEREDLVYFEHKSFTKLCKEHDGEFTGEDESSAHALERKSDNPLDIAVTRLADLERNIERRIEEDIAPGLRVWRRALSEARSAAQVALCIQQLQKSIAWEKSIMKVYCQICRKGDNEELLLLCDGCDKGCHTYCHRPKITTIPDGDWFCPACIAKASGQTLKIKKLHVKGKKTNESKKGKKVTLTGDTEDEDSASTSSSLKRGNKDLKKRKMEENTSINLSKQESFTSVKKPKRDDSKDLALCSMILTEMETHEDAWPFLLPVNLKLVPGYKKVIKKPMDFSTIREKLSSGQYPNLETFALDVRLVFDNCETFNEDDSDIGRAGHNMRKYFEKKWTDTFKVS
#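 AlphaScreen displacement: compounds (up to 110uM) incubated 30 min at room temperature with a preformed 50 nM BAZ2B/50 nM biotinylated H3K14Ac peptide complex in PBS pH 7.4 with Tween-20. Donor and acceptor beads at 10 ug/mL final added, 20 min light-protected before reading.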
# Active calls of the source: *; ? = inconclusive; · = no result shown; [ ] = another dose, or the depositor's remark. The list is not random: actives were taken first. Their share in the collection is about 12%. Calls follow the shape of the dose curve; as a rule, active = well fitted curve in the direction sought with a large enough effect; inconclusive = small, poorly fitted or top-dose-only effect, or another doubt; inactive = no such curve, though single readings can be large; an effect the other way counts as inactive or inconclusive. Potency is read from the fitted curve at half-maximal effect.
SMILES,JMJD2A Tudor inh,Sfp inh,HP1b binding inh,G9a inh,BAZ2B block
CC(C)Cc1cc(C(=O)Nc2sc3c(c2C#N)CCC3)no1,-4.1%,56.2µM*,5.0%,44.7µM*,5.1%
COc1ccc(N2CCN(CC(=O)Nc3cccc(S(=O)(=O)N4CCOCC4)c3)CC2)cc1,7.94µM*,-9.2%,-65.3%,14.1µM*,35.5µM*
OC1CCCN(CC(O)c2ccccc2)C1 (centres undefined),39.8µM*,?,5.2%,3.16µM*,50.1µM*
COc1ccc(NS(=O)(=O)c2ccc3c(c2)Cc2ccccc2-3)cn1,-30.1%,70.8µM*,-4.6%,-10.5%[59 µM],-36.5%
CCCCCCCCNCCS(=O)(=O)NCc1ccc(OC)cc1,7.2%,·,22.5%,·,·
Cc1ccn2c(NC3CCCC3)c(-c3ccccn3)nc2c1,50.1µM*,-7.1%,-19.6%,?,50.1µM*
Cc1nnc2ccc(-c3cccc(NS(=O)(=O)c4ccccc4[N+](=O)[O-])c3)nn12,2.0%,·,27.7%,50.1µM*,-33.7%
CC1CCN(S(=O)(=O)c2cn(CC(=O)N3CCN(C)CC3)c(=O)c3ccccc23)CC1,-5.5%,5.3%,26.9%,5.0%[59 µM],3.5%
C[C@@H](CN1C(=O)C(=O)NC[C@@H]1Cc1ccc(O)cc1)NC(=O)Cc1ccccc1,-27.1%,16.8%,10.1%,-11.1%,-3.9%
O=C(NC(=S)Nc1cccc(Cl)c1N1CCCCC1)c1cccs1,56.2µM*,23.5%,?,-25.9%,-28.2%[57.1 µM]
Cc1[nH]n(-c2ccccc2)c(=O)c1N=Nc1cccc(Cl)c1,?,17.2%,?,·,22.4µM*
CCOC(=O)C(C)NC(=O)c1cc2c(=O)[nH]c3ccc(C)cc3c2s1 (centres undefined),1.1%,·,34.1%,-3.0%[59 µM],6.0%
Cc1ccc(S(=O)(=O)Cc2ccc(C(=O)N3CCN(Cc4ccccc4)CC3)o2)cc1,·,-15.2%,·,44.7µM*,50.1µM*
CCOC(=O)C(Cc1ccccc1)NC(=O)CNC(=O)CNC(=O)OCc1ccccc1 (centres undefined),-13.9%,13.7%,7.3%,-17.9%,-1.8%
CC(C)(C)n1nnnc1SCC(=O)Nc1nn(-c2ccccc2)nc1C(N)=O,2.1%,13.6%,19.1%,12.6%,-8.7%
Cc1ccc2[nH]c3c(c2c1)CN(C(=O)CN1CC(C)OC(C)C1)CC3 (centres undefined),-20.5%[11.4 µM],-16.6%,31.4%,?,-1.8%
COc1ccccc1NC(=O)C(=O)N/N=C(\C)CC(=O)Nc1ccccn1,-8.3%,6.1%,44.1%,·,79.4µM*
Cc1cc2c(ncn2C(C)C)c(NS(=O)(=O)c2ccc(F)cc2)c1C,-11.1%,-2.1%,16.2%,3.4%,3.3%
N#Cc1ccc(NC(=O)N2CCC(c3nc4c(nnn4Cc4cccc(Cl)c4)c(=O)[nH]3)CC2)cc1,-19.9%,-8.8%,24.8%,-2.4%[59 µM],4.5%
CN(C)CCNC(=S)Nc1ccc(-c2nc3ccccc3[nH]2)cc1,-15.3%,1.6%,54.6%,50.1µM*,-8.1%
O=C(NC(=S)N1CCOCC1)c1ccc([N+](=O)[O-])cc1,-5.5%,-11.6%,43.6%,8.91µM*,?
Cc1ccc(NC(=O)Cn2sc3nc(C)cc(C)c3c2=O)c(Cl)c1,1.58µM*,2.82µM*,?,0.355µM*,44.7µM*
CC1(C)C/C(=N\NC(=S)Nc2ccccc2F)c2cc(O)ccc2O1,17.8µM*,-9.3%,7.94µM*,?,?
CC1(C)Cc2c(sc3c2c(=O)n(Cc2ccccc2)c2nncn32)CO1,-4.8%,12.2%,31.5%,8.6%[59 µM],·
Cc1ccc(S(=O)(=O)N2CCCCC2)cc1NC(=O)COC(=O)c1ccc(=O)[nH]c1,-7.4%,·,31.0%,12.7%[12.7 µM],2.8%
SMILES,JMJD2A Tudor inh,Sfp inh,HP1b binding inh,G9a inh,BAZ2B block
CCOC(=O)C1(Cc2ccc(OC)cc2)CCN(C(=O)CCc2cccnc2)CC1,-14.7%,19.1%,31.5%,2.2%,-17.6%
CC1CCc2c(sc3nnn(CCCCOc4ccc(Cl)cc4)c(=O)c23)C1 (centres undefined),?,·,73.8%,12.6µM*,-24.1%
COc1ccc(NS(=O)(=O)c2ccc(NC(=S)NCC3CCCO3)cc2)cc1 (centres undefined),-21.2%,-25.9%,7.3%,-1.8%,6.5%
Cc1ccc(S(=O)(=O)/N=C2/NC(=O)/C(=C/c3ccncc3)S2)cc1,·,1.3%,·,?,-10.8%
COc1cccc(-c2nc(CS(=O)CC(=O)NCCCOC(C)C)c(C)o2)c1 (centres undefined),-11.9%,10.8%,51.8%,44.7µM*,9.6%
COc1ccc(CNCCc2ccc([N+](=O)[O-])cc2)c(OC)c1OC,79.4µM*,11.1%,1.6%,-12.5%[0.501 µM],50.1µM*
O=C1c2ccsc2SCCN1Cc1ccccc1Cl,20.0%,3.0%,43.1%,17.0%[59 µM],9.8%
Cc1nc(CCNC(=O)c2cc(COc3ccc(F)cc3Cl)on2)sc1C,-10.9%,39.8µM*,19.2%,·,-29.7%
Cc1cc(C(=O)Nc2sc3c(c2C#N)CCC(C)C3)no1 (centres undefined),-11.5%,26.4%,39.2%,19.4%[59 µM],0.0%
COc1cc(NC(=O)c2ccco2)c(OC)cc1NC(=O)CSc1ncc(-c2ccc(F)cc2)[nH]1,-15.3%,?,23.7%,-26.8%[59 µM],0.9%
COc1ccc(-n2c(-c3ccc(Cl)cc3)c[nH]c2=S)cc1,-21.7%,56.2µM*,19.9%,?,?
CCCCC(O)(CCCC)C(=O)NN(C(=O)OC)c1ccc(C)cc1,9.8%[57.1 µM],2.2%,63.5%,·,-4.1%
O=c1cnnc(Nc2ccc(Nc3ccccc3)cc2)[nH]1,?,14.8%,-7.6%,39.8µM*,-35.6%
CCC(=O)N(CCC(c1ccc(C)cc1)c1ccco1)Cc1ccco1 (centres undefined),?,?,-8.8%,?,50.1µM*
CCOC(=O)C1=C(C)N(CCCC(=O)O)C(=O)NC1c1ccccc1OS(=O)(=O)c1ccc([N+](=O)[O-])cc1 (centres undefined),-20.7%,·,19.2%,·,·
CCCCNC(=O)CCC(=O)N1CCN(C(c2ccccc2)c2ccccc2)CC1,-0.7%,20.1%,68.7%,2.3%,79.4µM*
CNC(=O)[C@H]1O[C@@H](n2cnc3c(N)ncnc32)[C@H](O)[C@H]1O,·,·,·,3.16µM*,·
Cc1ccccc1C(=O)N1CCN(C(c2ccccc2)c2ccccc2)CC1,-22.0%,-26.1%,34.2%,-18.5%[59 µM],-25.3%
COCCNC(=O)CNC(c1ccccc1)c1ccccc1,·,44.7µM*,·,44.7µM*,56.2µM*
COc1ccc(C2=CC(=O)C=CC2=O)cc1,·,3.16µM*,·,1.26µM*,10µM*

# Bioassay records (PubChem BioAssay)
